Records with an inconclusive call do not appear. Active and inactive are the calls of the source.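 Rule for the calls, unless noted: active = response below a set limit, under 55% cells CD8-positive and vesicle-bound, and CD8 cells' 90th-percentile brightness under 279; inactive = the rest.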
Assays:
[1] = yeast TOR pathway RPL19A-GFP modulators, primary screen, cell-based, S. cerevisiae, multiplex flow cytometry (AID 1862; in the data active = percent of DMSO control GFP below about 86%;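 note: lower values mimic rapamycin by blocking the RPL19A rise seen in DMSO cells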); details: S. cerevisiae RPL19A-GFP strain, flow cytometry fluorescence, 3 h; at 10 µM; stronger effect = lower value
[2] = modulators of MEP2-GFP levels in yeast, primary screen, S. cerevisiae, multiplex flow cytometry (AID 1867;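 active = GFP response, as percent of the DMSO control, above the screen-wide mean plus 3 SD, about 139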;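 note: median GFP channel fluorescence of barcode-gated MEP2-GFP cells measured by flow cytometry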); details: S. cerevisiae MEP2-GFP strain, 3 h, at 10 µM, stronger effect = higher value, 100% means same as DMSO wells
[3] = modulators of CIT2-GFP expression in yeast, primary screen, S. cerevisiae, GFP fusion, multiplex flow cytometry (AID 1870;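 active = percent response above a set limit, the screen-wide mean plus 3 SD, cut at about 130% in these data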;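 note: barcoded CIT2-GFP strain pooled with four other GFP strains with rapamycin as positive control; median GFP fluorescence per well over plate mean of DMSO wells so 100% = DMSO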); details: 3 h, at 10 µM, stronger effect = higher value
[4] = modulators of LAP4-GFP expression in yeast, primary screen, S. cerevisiae, multiplex flow cytometry (AID 1873;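 active = GFP signal, as percent of the solvent control, above the screen mean plus 3 SD, about 149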); details: 3 h, at 10 µM, stronger effect = higher value
[5] = modulators of AGP1-GFP expression in yeast TOR pathway, primary screen, cell-based, multiplex flow cytometry, S. cerevisiae (AID 1887;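 active = GFP signal above the screen-wide mean plus 3 SD, that is over about 124.5% of the solvent control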;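 note: AGP1-GFP fusion strain of S. cerevisiae within a five-strain barcoded multiplex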); details: 3 h, at 10 µM, stronger effect = higher value
[6] = inhibitors of CD8+ T cell-vesicle binding, pilot screen, LFA-1/ICAM-1 modulator project, MLPCN validation set, flow cytometry (AID 2523); details: 2C mouse CD8+ T cells, at 7 µM, stronger effect = lower value; double positive events: measured here: CD8+/vesicle+ event percentage;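 for vesicle binding response: mean PE anti-B7-1 fluorescence of CD8+ cells relative to row control; 100% = QL9-loaded vesicles with DMSO vehicle in the same plate row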
[7] = molecular target: Integrin beta-1 (Homo sapiens) + Integrin alpha-4 (Homo sapiens) (UniProt P13612+P05556); test: inhibition of HUTS-21 binding to VLA-4, pilot screen, VLA-4 allosteric modulator project, U937 cells, HUTS-21 mAb, flow cytometry, validation set (AID 2674;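 active = inhibition above 50%, about 3 SD of the validation set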;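 note: antibody binding induced by the VLA-4 ligand LDV present at three times its Kd; 0% = LDV ligand with antibody and no compound and 100% = antibody without LDV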); details: HUTS-21 LIBS mAb binding, at 6.7 µM, stronger effect = higher value, binding induced by LDV ligand
[8] = superoxide lowering in aged yeast cells, pilot screen, validation compound set (AID 2706;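 active = superoxide response below 65% of plate, a cut near 3 SD across the whole screen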;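 note: yeast exposed to compound for one week at 30 degrees C before staining; 100% = mean of all compound wells on the same plate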); details: S. cerevisiae aging, superoxide DHE fluorescence; at 10 µM; stronger effect = lower value
[9] = molecular target: Beta-adrenergic receptor kinase 1 (Homo sapiens) (UniProt P25098); test: GRK2 binders displacing RNA aptamer, biochemical, validation, human GRK2, bead flow cytometry (AID 488806;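 active = aptamer binding inhibition above 30%, about 3 SD of noise from non-fluorescent compounds; inactive = inhibition at or below 30%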); details: bead-bound GRK2, FAM-aptamer displacement, at 10 µM, stronger effect = higher value
[10] = molecular target: Beta-2 adrenergic receptor (Homo sapiens) (UniProt P07550); test: beta2AR agonists driving receptor internalization, pilot screen, cell-based, FAP fluorogen, flow cytometry, validation set (AID 504459;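 active = percent response above 42, roughly 3 SD of non-fluorescent test compounds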;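 note: agonist-driven loss of surface beta2AR via internalization measured by FAP dye flow cytometry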); details: Am2.2-beta2AR cells, FAP surface receptor flow cytometry; at 10 µM; stronger effect = higher value
[11] = molecular target: AP-2 complex subunit beta (Homo sapiens) (UniProt P63010); test: inhibitors of arrestin peptide binding to AP2, pilot screen, biochemical, validation set, GST-AP2 beads, flow cytometry (AID 504541;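 active = inhibition above 54%, about 3 SD of non-fluorescent compounds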;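 note: AP2 carries R879A mutation and is captured from E. coli lysate; bead-bound FITC arrestin peptide fluorescence measuring arrestin peptide binding to AP2; 0% = DMSO wells and 100% = excess unlabeled arrestin peptide control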); details: FITC arrestin peptide, at 10 µM, stronger effect = higher value, AP2 beta2 appendage fragment, R879A mutant
[12] = yeast V-ATPase proton transport modulators, S. cerevisiae, pHLuorin, HTS validation (AID 504600; in the data active = response above about 15%;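 note: plate controls were DMSO for no effect and reference compound for full effect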); details: S. cerevisiae pHLuorin cytosolic pH, at 10 µM, stronger effect = higher value
[13] = tested on: anti-desmoglein-3 scFv antibody binding to human DSG3; test: inhibitors of anti-DSG3 scFv binding to DSG3, pilot screen, biochemical, validation compound set, bead-based, flow cytometry (AID 588368;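 active = binding below the plate cutoff, the plate median minus 3 SD, with a reading above zero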;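 note: signal is the median channel fluorescence of bead-bound GFP antibody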); details: Protein G beads, DSG3-Fc, scFv-GFP binding, at 10 µM, stronger effect = lower value
[14] = inhibitors of fungal efflux pumps CDR1, CDR2, MDR1, pilot screen, validation compound set, multiplex, phenotypic (AID 588506;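 active = efflux inhibition above 0.42, the validation set average plus 4 SD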;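 note: Nile Red retained in cells so higher fluorescence means more efflux inhibition; 0 = negative control wells and 1 = enniatin B 25 µM full block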); details: S. cerevisiae pump-expressing triplex, Nile Red efflux flow cytometry; at 10 µM; stronger effect = higher value; the pumps come from Candida albicans
[15] = molecular target: ATP-binding cassette sub-family B member 6 (Homo sapiens) (UniProt Q9NP58); test: ABCB6 transporter inhibitors, pilot screen, K562-ABCB6 cells, flow cytometry, validation set (AID 588550;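 active = inhibition above the screen-wide mean plus 3 SD, about 51%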;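 note: 0% = DMSO wells and 100% = benzethonium chloride 70 µM positive control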); details: K562-ABCB6 porphyrin accumulation, 1 h, at 10 µM, stronger effect = higher value
[16] = promoters of myeloid differentiation in arrested cells, primary screen, cell-based, GFP/MAC1 double positive, flow cytometry, validation set (AID 588685;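 active = differentiation response of at least 50%, scaled between solvent and reference control, from cells with both markers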;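 note: compound exposure lasts four days before antibody staining and flow analysis; 0% = DMSO wells and 100% = 5 µM fulvestrant positive control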); details: ER-HoxA9 marrow cells, stronger effect = higher value, normalized: vehicle 0, fulvestrant 100

Chain of AP-2 complex subunit beta (Homo sapiens) (P63010 whole entry, looked up, the tested form may be a part, one chain of several): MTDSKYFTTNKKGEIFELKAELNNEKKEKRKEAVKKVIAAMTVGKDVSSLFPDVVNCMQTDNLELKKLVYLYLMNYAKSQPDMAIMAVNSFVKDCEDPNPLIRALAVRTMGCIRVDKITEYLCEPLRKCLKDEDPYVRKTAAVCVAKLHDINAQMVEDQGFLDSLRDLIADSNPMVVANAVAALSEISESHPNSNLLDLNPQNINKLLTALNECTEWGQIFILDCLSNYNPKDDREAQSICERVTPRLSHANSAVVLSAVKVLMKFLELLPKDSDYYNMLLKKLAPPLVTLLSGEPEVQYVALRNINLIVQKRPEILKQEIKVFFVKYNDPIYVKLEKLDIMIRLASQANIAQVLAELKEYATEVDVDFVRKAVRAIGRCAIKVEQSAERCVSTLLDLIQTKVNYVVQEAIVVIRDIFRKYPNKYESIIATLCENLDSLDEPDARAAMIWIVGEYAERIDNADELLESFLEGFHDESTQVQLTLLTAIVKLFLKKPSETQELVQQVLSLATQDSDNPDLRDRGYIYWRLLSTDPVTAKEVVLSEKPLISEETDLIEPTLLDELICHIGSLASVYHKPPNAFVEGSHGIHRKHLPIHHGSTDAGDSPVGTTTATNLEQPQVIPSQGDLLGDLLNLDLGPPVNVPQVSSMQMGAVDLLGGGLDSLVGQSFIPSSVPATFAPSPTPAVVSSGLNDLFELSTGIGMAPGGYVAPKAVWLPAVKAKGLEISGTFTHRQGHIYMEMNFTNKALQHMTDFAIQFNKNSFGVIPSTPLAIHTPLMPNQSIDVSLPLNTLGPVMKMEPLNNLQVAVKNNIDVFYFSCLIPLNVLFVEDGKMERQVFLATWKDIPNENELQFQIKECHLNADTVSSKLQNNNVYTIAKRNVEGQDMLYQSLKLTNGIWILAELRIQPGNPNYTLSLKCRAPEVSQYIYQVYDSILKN
Chain of Beta-2 adrenergic receptor (Homo sapiens) (P07550 whole entry, looked up): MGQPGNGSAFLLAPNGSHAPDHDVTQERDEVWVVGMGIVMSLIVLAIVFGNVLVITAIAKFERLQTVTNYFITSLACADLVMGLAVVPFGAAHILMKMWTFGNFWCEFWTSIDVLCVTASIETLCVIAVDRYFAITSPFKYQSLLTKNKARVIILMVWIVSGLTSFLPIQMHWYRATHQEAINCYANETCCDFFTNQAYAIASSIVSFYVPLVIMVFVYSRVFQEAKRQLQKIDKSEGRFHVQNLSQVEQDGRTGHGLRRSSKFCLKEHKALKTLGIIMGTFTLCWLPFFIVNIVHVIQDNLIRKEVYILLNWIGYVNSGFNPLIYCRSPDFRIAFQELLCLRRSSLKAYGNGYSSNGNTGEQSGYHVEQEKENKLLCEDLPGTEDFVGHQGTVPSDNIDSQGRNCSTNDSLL
Chain of Beta-adrenergic receptor kinase 1 (Homo sapiens) (P25098 whole entry, looked up): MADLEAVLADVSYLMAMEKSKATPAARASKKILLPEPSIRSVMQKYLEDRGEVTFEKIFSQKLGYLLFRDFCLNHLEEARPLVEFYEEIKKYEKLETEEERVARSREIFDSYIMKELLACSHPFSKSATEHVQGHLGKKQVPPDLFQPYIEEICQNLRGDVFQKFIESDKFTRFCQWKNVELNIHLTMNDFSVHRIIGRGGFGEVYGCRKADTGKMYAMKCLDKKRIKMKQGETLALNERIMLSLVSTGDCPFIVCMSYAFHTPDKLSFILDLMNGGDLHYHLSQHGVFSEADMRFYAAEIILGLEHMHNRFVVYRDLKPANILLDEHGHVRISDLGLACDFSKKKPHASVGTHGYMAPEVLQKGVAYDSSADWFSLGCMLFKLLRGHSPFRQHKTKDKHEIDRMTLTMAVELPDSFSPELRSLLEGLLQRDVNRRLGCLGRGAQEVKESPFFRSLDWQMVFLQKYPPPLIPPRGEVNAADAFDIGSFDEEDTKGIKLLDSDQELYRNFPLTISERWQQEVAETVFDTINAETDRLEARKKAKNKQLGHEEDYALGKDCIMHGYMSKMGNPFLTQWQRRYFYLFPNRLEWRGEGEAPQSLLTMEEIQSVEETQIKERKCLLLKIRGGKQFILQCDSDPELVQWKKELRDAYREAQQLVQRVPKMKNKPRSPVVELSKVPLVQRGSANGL
Chain of Integrin beta-1 (Homo sapiens) + Integrin alpha-4 (Homo sapiens) (P05556 whole entry, looked up): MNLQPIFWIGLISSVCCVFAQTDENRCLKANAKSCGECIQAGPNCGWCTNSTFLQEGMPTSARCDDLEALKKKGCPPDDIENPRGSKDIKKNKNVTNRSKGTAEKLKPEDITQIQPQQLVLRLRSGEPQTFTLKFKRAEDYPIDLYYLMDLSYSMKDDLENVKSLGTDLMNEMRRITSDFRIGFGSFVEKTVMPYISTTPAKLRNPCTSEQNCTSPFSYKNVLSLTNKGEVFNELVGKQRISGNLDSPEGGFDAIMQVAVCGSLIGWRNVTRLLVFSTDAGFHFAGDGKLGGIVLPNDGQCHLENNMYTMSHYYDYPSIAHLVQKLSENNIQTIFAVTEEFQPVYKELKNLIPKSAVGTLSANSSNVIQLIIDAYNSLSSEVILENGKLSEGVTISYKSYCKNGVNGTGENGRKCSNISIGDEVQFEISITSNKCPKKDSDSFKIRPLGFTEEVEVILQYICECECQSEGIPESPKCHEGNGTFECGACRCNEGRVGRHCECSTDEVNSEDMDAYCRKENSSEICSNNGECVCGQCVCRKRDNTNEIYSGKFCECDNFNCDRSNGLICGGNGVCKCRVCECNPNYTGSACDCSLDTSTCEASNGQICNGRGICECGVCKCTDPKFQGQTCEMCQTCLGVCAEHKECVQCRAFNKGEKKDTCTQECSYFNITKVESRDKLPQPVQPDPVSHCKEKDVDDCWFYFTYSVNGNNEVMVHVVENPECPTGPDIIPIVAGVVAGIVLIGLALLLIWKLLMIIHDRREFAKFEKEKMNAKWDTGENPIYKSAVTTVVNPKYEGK
Chain of Integrin beta-1 (Homo sapiens) + Integrin alpha-4 (Homo sapiens) (P13612 whole entry, looked up): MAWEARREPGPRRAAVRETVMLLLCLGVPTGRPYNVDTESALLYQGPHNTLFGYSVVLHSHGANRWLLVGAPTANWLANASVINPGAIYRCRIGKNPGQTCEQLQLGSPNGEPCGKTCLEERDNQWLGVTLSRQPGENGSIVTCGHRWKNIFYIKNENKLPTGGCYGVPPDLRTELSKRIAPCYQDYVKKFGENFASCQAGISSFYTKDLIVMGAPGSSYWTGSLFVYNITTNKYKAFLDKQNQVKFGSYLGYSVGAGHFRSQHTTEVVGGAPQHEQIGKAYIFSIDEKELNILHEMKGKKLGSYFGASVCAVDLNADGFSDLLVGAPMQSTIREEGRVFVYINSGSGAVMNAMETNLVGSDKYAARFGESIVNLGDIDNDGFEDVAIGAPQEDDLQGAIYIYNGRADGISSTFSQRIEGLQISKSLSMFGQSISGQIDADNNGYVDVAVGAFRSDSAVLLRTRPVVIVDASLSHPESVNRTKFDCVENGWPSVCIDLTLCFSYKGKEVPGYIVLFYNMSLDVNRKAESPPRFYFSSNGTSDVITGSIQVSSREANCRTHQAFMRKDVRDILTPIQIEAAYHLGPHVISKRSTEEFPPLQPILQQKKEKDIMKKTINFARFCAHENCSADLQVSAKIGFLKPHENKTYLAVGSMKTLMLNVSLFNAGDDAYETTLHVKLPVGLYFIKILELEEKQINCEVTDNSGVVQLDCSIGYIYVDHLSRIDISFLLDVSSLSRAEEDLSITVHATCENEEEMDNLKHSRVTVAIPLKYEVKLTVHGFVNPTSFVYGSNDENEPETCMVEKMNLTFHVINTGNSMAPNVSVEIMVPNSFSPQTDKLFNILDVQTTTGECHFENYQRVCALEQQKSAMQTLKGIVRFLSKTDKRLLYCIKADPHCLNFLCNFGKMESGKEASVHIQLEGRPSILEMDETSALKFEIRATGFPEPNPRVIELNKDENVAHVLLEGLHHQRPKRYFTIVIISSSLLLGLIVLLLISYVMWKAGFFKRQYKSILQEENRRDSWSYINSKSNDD
Chain of ATP-binding cassette sub-family B member 6 (Homo sapiens) (Q9NP58 whole entry, looked up): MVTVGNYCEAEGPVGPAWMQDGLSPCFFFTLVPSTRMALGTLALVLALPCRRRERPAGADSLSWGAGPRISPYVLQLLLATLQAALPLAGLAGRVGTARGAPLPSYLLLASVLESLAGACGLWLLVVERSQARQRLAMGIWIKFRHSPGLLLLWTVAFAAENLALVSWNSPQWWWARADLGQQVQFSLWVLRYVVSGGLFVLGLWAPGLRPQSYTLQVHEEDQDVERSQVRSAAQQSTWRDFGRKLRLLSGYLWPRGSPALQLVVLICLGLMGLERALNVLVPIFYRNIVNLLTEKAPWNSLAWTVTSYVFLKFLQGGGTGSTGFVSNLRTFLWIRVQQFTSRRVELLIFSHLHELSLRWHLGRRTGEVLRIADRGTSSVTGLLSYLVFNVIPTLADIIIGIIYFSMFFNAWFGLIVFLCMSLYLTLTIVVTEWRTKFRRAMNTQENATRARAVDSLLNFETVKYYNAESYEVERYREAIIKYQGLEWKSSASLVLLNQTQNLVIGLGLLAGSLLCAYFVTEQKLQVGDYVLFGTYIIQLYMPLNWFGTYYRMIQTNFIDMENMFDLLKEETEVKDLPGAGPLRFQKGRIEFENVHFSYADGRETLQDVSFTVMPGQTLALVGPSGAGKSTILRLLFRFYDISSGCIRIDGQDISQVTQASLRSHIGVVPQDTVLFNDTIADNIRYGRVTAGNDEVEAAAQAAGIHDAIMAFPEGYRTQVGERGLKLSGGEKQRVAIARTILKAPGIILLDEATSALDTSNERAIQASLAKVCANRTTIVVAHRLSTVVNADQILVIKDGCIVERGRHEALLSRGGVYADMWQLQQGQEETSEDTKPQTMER

Structure (SMILES) | percent of DMSO control GFP [1] | GFP response vs DMSO [2] | percent response of DMSO control [3] | GFP response vs DMSO [4] | GFP response, % of DMSO [5] | double positive events [6] | vesicle binding response [6] | inhibition [7] | superoxide response (% of plate) [8] | aptamer binding inhibition [9] | response [10] | inhibition [11] | response [12] | binding (% of control) [13] | efflux inhibition (fraction of control) [14] | inhibition [15] | differentiation response [16]
Cn1cc(CN2CCN(CCO)CC2)c(-c2ccc(Oc3ccccc3)cc2)n1 | 102% (inactive) | 102% (inactive) | 96.7% (inactive) | 114% (inactive) | 100% (inactive) | 61% | 244% (inactive) | 13.2% (inactive) | 82.1% (inactive) | 0% (inactive) | 11.3% (inactive) | -1.86% (inactive) | 3.7% (inactive) | 99.7% (inactive) | -0.28 (inactive) | 6% (inactive) | 15.2% (inactive)
Nc1ccc(S(N)(=O)=O)cc1N | 98.1% (inactive) | 119% (inactive) | 99.2% (inactive) | 84.7% (inactive) | 91.7% (inactive) | 66.3% | 202% (inactive) | 3.55% (inactive) | 82.8% (inactive) | 3% (inactive) | 31.7% (inactive) | 7.24% (inactive) | 0.32% (inactive) | 103% (inactive) | -0.28 (inactive) | 14% (inactive) | 2.46% (inactive)
CCOC(=O)C1=C(N)Oc2c(c(=O)[nH]c3ccccc23)C1c1ccccc1 (stereo not drawn) | 100% (inactive) | 106% (inactive) | 91% (inactive) | 112% (inactive) | 107% (inactive) | 57.2% | 179% (inactive) | 0.94% (inactive) | 103% (inactive) | 6% (inactive) | 3.69% (inactive) | 1.81% (inactive) | 1.75% (inactive) | 104% (inactive) | 0.01 (inactive) | 7% (inactive) | -0.8% (inactive)
COc1ccc(CNCCC(c2ccc(F)cc2)c2ccc(OC(C)C)cc2)cc1OC (stereo not drawn) | 97.9% (inactive) | 105% (inactive) | 105% (inactive) | 119% (inactive) | 110% (inactive) | 66.1% | 227% (inactive) | 64.5% (active) | 91.3% (inactive) | -14% (inactive) | 24.3% (inactive) | 38.1% (inactive) | 0.54% (inactive) | 113% (inactive) | -0.04 (inactive) | -1% (inactive) | 2.89% (inactive)
O=c1c2[nH]c3ccccc3c2ncn1CCC1=CCCCC1 | 91.7% (inactive) | 127% (inactive) | 103% (inactive) | 82% (inactive) | 89.6% (inactive) | 62.1% | 149% (inactive) | 14.2% (inactive) | 95.4% (inactive) | -3% (inactive) | -1.85% (inactive) | -5.27% (inactive) | 0.28% (inactive) | 101% (inactive) | 0.01 (inactive) | 13% (inactive) | 1.64% (inactive)
O=C(/C=C/c1ccco1)Nc1ccccc1C(=O)O | 98.1% (inactive) | 105% (inactive) | 107% (inactive) | 94.8% (inactive) | 109% (inactive) | 65.9% | 205% (inactive) | -31.9% (inactive) | 124% (inactive) | 11% (inactive) | 5.64% (inactive) | -15.5% (inactive) | 3.27% (inactive) | 105% (inactive) | -0.3 (inactive) | -11% (inactive) | 23.2% (inactive)
COc1c2ccoc2nc2c(OC)cccc12 | 105% (inactive) | 101% (inactive) | 95.8% (inactive) | 102% (inactive) | 105% (inactive) | 64.2% | 5040% (inactive) | 21.4% (inactive) | 82.1% (inactive) | 5% (inactive) | -6.43% (inactive) | -5.75% (inactive) | 0.27% (inactive) | 97.2% (inactive) | -0.13 (inactive) | 6% (inactive) | -15.2% (inactive)
Clc1ccc2c(c1)[C@H]1OCC[C@H]1[C@@H](c1ccco1)N2 | 108% (inactive) | 105% (inactive) | 107% (inactive) | 113% (inactive) | 88.8% (inactive) | 54.8% | 144% (inactive) | 1.59% (inactive) | 103% (inactive) | -1% (inactive) | 3.26% (inactive) | 3.61% (inactive) | 3.05% (inactive) | 104% (inactive) | 0.27 (inactive) | -23% (inactive) | -16.3% (inactive)
O=C(NC(=S)Nc1ccc2c(c1)OCCO2)c1ccccc1F | 103% (inactive) | 108% (inactive) | 101% (inactive) | 93% (inactive) | 97.7% (inactive) | 61.5% | 2360% (inactive) | 1.12% (inactive) | 109% (inactive) | 2% (inactive) | 5.42% (inactive) | 7.78% (inactive) | 1.01% (inactive) | 98.5% (inactive) | -0.12 (inactive) | 9% (inactive) | 0% (inactive)

Reference: PubChem BioAssay
